Shown are actives, neighbours in structure and some others; about 1.5% of the full set was active somewhere.
B2AR ag: beta2AR agonists driving receptor internalization, primary screen, cell-based, FAP fluorogen, flow cytometry. actives 0.43% (n = 340,000). Am2.2-beta2AR cells. Beta-2 adrenergic receptor (Homo sapiens), P07550. response, % (concentration not given with the values);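 active = response above a set limit, near 3 SD of response in nonfluorescent compounds, cut at about 42% in these data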
ABHD5 PLIN5 PPI: ABHD5-PLIN5 interaction inhibitors, primary screen, cell lysate, split luciferase complementation, luminescence | inhibition, % at 4 µM | AID 602281, 2012 | actives 0.78% (n = 360,000) | Perilipin-5 (Homo sapiens) + 1-acylglycerol-3-phosphate O-acyltransferase ABHD5 (Homo … | Split G. princeps luciferase complementation, 4 h;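 active = inhibition above the mean inhibition across every tested compound plus 3 SD, cut at about 22% in these data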
TLR9-MyD88 block: inhibitors of TLR9-MyD88 association in cells, primary screen, cell-based, CHO, BLA complementation, fluorescence. Toll-like receptor 9 (Homo sapiens) + Myeloid differentiation primary response protein …. CCF4 FRET ratio. AID 504734, 2011. inhibition, % at 4.98 µM. actives 0.21% (n = 340,000);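 active = inhibition above the mean over all tested compounds plus 3 SD, cut at about 21% in these data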
NTR1 agonist: agonists of human NTR1, primary screen, imaging, U2OS cells, beta-arrestin-GFP, high content; actives 0.17% (n = 330,000); NTR1-U2OS beta-arrestin-GFP spot imaging, agonist mode; AID 493036, 2011; activation, % at 20 µM;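 active = activation at or above 40% of the spot to cytoplasm intensity ratio, with at least 20 cells analyzed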
Target sequence (P30989 whole entry, looked up): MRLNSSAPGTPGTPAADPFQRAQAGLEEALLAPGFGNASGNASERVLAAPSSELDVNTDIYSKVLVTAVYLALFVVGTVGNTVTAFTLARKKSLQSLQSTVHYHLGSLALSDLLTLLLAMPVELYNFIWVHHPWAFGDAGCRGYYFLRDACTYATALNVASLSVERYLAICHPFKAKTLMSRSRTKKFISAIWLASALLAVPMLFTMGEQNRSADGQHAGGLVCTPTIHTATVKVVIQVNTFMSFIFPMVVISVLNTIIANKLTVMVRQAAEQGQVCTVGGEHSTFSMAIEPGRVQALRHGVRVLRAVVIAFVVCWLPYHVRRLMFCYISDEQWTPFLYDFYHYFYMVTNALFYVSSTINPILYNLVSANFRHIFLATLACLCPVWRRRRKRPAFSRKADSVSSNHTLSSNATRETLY
TLR4-MyD88 BLA: inhibitors of TLR4-MyD88 association in cells, primary screen, cell-based, HeLa CL3-4, BLA complementation, FRET ratio. Toll-like receptor 4 (Homo sapiens) + Myeloid differentiation primary response protein …. HeLa CL3-4 TLR4/MyD88 BLA complementation. inhibition, % at 8.4 µM. actives 0.18% (n = 200,000). AID 861, 2007; in the data active = inhibition above about 25%
NOD2-RIPK2 inh: NOD2-RIPK2 binding disruptors in cells, primary screen, fluorescence, CHO cells, BLA complementation; inhibition, % at 4.98 µM; CCF4 ratio; actives 0.38% (n = 360,000); AID 624267, 2012; in the data active = inhibition above about 21%
B2AR ag CP1: beta2AR agonists via receptor internalization, confirmation, cell-based, FAP fluorogen, flow cytometry, single point, cherry pick 1; shares compounds with B2AR ag; Am2.2-beta2AR cells, FAP surface receptor; stronger effect = lower value; percent response (surface receptor), % at 10 µM; actives 25% (n = 1,100); AID 540358, 2011;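 active = surface receptor percent response at or below 58%, roughly 3 SD from nonfluorescent compounds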
B2AR FAP counter: fluorescence artifact in beta-2AR agonist FAP counterscreen; calls only at 10 µM; 1,100 tested, under 10 active; Am2.2 cells, FAP fluorogen flow cytometry; stronger effect = lower value; shares compounds with B2AR ag;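 active = percent response below a set limit in fluorescence channel 1 and below 50% in channel 8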
Large screens that a line does not name were inactive (follow-up assays come after a bar, where shown).

CN(C)CCNc1ncnc2c1sc1nc(N3CCCC3)c3c(c12)CC(C)(C)OC3	B2AR ag 72 (no result: TLR4-MyD88 BLA) | B2AR ag CP1 35 | B2AR FAP counter inactive
CC(=O)N1CCN(S(=O)(=O)c2cccc(C(=O)N3CCN(S(=O)(=O)c4c(C)c(C)cc(C)c4C)CC3)c2)CC1	none (no result: B2AR ag, NTR1 agonist, TLR4-MyD88 BLA)
C[C@@H](NCCc1ccc(O)cc1)[C@@H](O)c1ccc(O)cc1	none (no result: TLR4-MyD88 BLA) | B2AR ag CP1 inactive | B2AR FAP counter inactive
O=C(CN1CCc2ccccc2C1)Nc1ccccc1N1CCCCCC1	B2AR ag 110 | B2AR ag CP1 inactive | B2AR FAP counter inactive
Cc1cc(OCc2cc(C(=O)N(C)CCCN3CCOCC3)no2)cc(C)c1Cl	none (no result: TLR4-MyD88 BLA)
O=C(c1ccco1)N1CCN(Cc2nnnn2CC2CCCO2)CC1 (centres undefined)	none
COC(=O)[C@]12CCCCC=C1N(Cc1ccco1)C(=O)[C@H](CC(=O)NCc1ccc(OC)c(OC)c1)C2	none (no result: B2AR ag, TLR9-MyD88 block, NTR1 agonist, TLR4-MyD88 BLA)
COc1ccc(-c2cc(C)no2)cc1S(=O)(=O)N1CCOc2ccc(Cl)cc21	B2AR ag 46 (no result: TLR4-MyD88 BLA) | B2AR ag CP1 inactive | B2AR FAP counter inactive
CN1CCN(c2ccc(CNC(=O)C3(C)Cc4c(-c5ccc(C(N)=O)cc5)ccnc4O3)cc2)CC1 (centres undefined)	none (no result: B2AR ag, TLR9-MyD88 block, NTR1 agonist, TLR4-MyD88 BLA)
O=C(Nc1ccc2nc(-c3cccs3)c(-c3cccs3)nc2c1)N1CCOCC1	B2AR ag 59 | B2AR ag CP1 20 | B2AR FAP counter inactive
CC(O)c1c(OCc2ccccc2)ncnc1OCc1ccccc1 (centres undefined)	B2AR ag 98 | B2AR ag CP1 inactive | B2AR FAP counter inactive
CCOc1cc(CNCCc2ccc(S(N)(=O)=O)cc2)ccc1OCc1ccccc1	none (no result: NTR1 agonist) | B2AR ag CP1 inactive | B2AR FAP counter inactive
COc1ccc(-c2cc(C)no2)cc1S(=O)(=O)N1CC(=O)Nc2ccccc21	none (no result: TLR4-MyD88 BLA)
CC(C)NCC(O)COCCOc1ccc(Cl)cc1 (centres undefined)	none (no result: TLR4-MyD88 BLA)
NS(=O)(=O)c1ccc(NC(=O)c2cccc(N3C(=O)c4ccccc4C3=O)c2)cc1	B2AR ag 85 (no result: TLR4-MyD88 BLA) | B2AR ag CP1 42 | B2AR FAP counter inactive
CC1(C(=O)Nc2cccc3c2CCCC3)CCN1C(=O)Cc1ccccc1Cl (centres undefined)	none (no result: B2AR ag, TLR9-MyD88 block, NTR1 agonist, TLR4-MyD88 BLA)
CCOC(=O)[C@]12CCCC=C1N(Cc1ccccc1)C(=O)[C@H](CC(=O)N1CCC(c3ccccc3)CC1)C2	none (no result: B2AR ag, TLR9-MyD88 block, NTR1 agonist, TLR4-MyD88 BLA)
CCOc1ccc(S(=O)(=O)N2CCCC(C(=O)NCc3ccccn3)C2)cc1Cl (centres undefined)	none (no result: TLR4-MyD88 BLA)
O=C1NC[C@H](CCCCN2C[C@H](Cc3ccc(O)cc3)N(CC3CCCCC3)C(=O)C2=O)N(Cc2ccccc2)C1=O	none (no result: B2AR ag, TLR9-MyD88 block, NTR1 agonist, TLR4-MyD88 BLA)
O=C(NCCN1CCC(n2c(=O)[nH]c3ccccc32)CC1)c1ccc(Cl)c(Cl)c1	none (no result: B2AR ag, TLR9-MyD88 block, NTR1 agonist, TLR4-MyD88 BLA)
c1ccc(CSc2nnnn2-c2cccc3ccccc23)nc1	B2AR ag 43 | B2AR ag CP1 39 | B2AR FAP counter inactive
COc1cccc(C=C(C#N)C(=O)c2ccccc2)c1	none (no result: B2AR ag, TLR9-MyD88 block, NTR1 agonist, TLR4-MyD88 BLA)
COc1cccc(OC)c1OCC(O)CN1CCN(c2ccccc2)CC1 (centres undefined)	B2AR ag 48 | B2AR ag CP1 inactive | B2AR FAP counter inactive
CC(C)CNc1ncnc2c1sc1nc(N3CCOCC3)c3c(c12)CC(C)(C)OC3	none | B2AR ag CP1 inactive | B2AR FAP counter inactive
Cc1cccc(NC(=O)c2ccc3c(c2)OCCO3)n1	none (no result: TLR4-MyD88 BLA)
CC(C)N(C(=O)[C@H]1C[C@H](CC(=O)NCCc2ccccn2)C(=O)N2CCc3c([nH]c4cc(-c5ccco5)ccc34)[C@]12C)C(C)C	none (no result: TLR4-MyD88 BLA)
Cc1nn(-c2ccccc2)c(N)c1C1(O)C(=O)N(C(C)C)c2ccccc21 (centres undefined)	none
CCN(CCO)c1ncnc2c1sc1nc(CC(C)C)c3c(c12)CC(C)(C)OC3	none | B2AR ag CP1 25 | B2AR FAP counter inactive
O=C1C(O)CC2c3ccccc3CC3(CCCC3)N12 (centres undefined)	none | B2AR ag CP1 inactive | B2AR FAP counter inactive
COc1ccc(-n2c(Cc3cc(=O)[nH]c(=O)[nH]3)nnc2SCC(=O)NC2CCCC2)cc1	B2AR ag 52 | B2AR ag CP1 inactive | B2AR FAP counter inactive
Cc1ccc(S(=O)(=O)Nc2ccncc2)c(C)c1N(C)S(=O)(=O)c1ccc(F)cc1	B2AR ag 84 | B2AR ag CP1 inactive | B2AR FAP counter inactive
CCCCN(C(=O)c1ccc(NC(=O)C(C)C)cc1)c1ccccc1	B2AR ag 95 | B2AR ag CP1 20 | B2AR FAP counter inactive
O=C(Nc1ccccc1C(=O)O)c1cccc(N2C(=O)c3ccccc3C2=O)c1	none (no result: TLR4-MyD88 BLA) | B2AR ag CP1 inactive | B2AR FAP counter inactive
COc1cccc(CNc2nc(-c3cccnc3)nc3ccccc23)c1	none | B2AR ag CP1 inactive | B2AR FAP counter inactive
COCCn1c(=O)[nH]c(=O)c2c1nc(-c1ccc(-c3ccc(Cl)cc3[N+](=O)[O-])o1)n2Cc1ccccc1	none
CC(CCc1ccc(O)cc1)NCCC(c1ccccc1)c1ccccc1 (centres undefined)	none (no result: TLR4-MyD88 BLA) | B2AR ag CP1 inactive | B2AR FAP counter inactive
CC(C)C[C@H]1CN(CCCC[C@@H]2CNC(=O)C(=O)N2CC2CCCCC2)C(=O)C(=O)N1CCc1ccccc1	none (no result: B2AR ag, TLR9-MyD88 block, NTR1 agonist, TLR4-MyD88 BLA)
O=C(O)c1cc(NC(=O)c2cccc(N3C(=O)c4ccccc4C3=O)c2)cc(C(=O)O)c1	none (no result: TLR4-MyD88 BLA) | B2AR ag CP1 inactive | B2AR FAP counter inactive
CC(C)(C)C(=O)CC1(O)C(=O)N(Cc2ccc(Cl)cc2)c2ccccc21 (centres undefined)	B2AR ag 54 | B2AR ag CP1 inactive | B2AR FAP counter inactive
CCN(CC)CCNc1ncnc2c1sc1nc(N3CCCC3)c3c(c12)CC(C)(C)OC3	B2AR ag 65 | B2AR ag CP1 inactive | B2AR FAP counter inactive
CCc1ccc(OCCOCC(O)CNC(C)CC)cc1 (centres undefined)	B2AR ag 74 | B2AR ag CP1 inactive | B2AR FAP counter inactive
COc1ccccc1C(=O)NC(=O)COC(=O)Cc1ccc(F)cc1	B2AR ag 58 (no result: TLR4-MyD88 BLA) | B2AR ag CP1 inactive | B2AR FAP counter inactive
O=C1/C(=C/c2ccco2)CCc2ccccc21	none
CC(NCCc1ccc(O)cc1)C(O)c1ccc(O)cc1 (centres undefined)	none | B2AR ag CP1 inactive | B2AR FAP counter inactive

Source: PubChem
